# According to the supplement of paper PMC10981050:
# “And” between values parts separate entries of the source, which are not always exact repeats. Identical values can stand only once. Counter-ions that a name gives are not always drawn.
# What was measured:
# Assay in all cases: cell viability relative to vehicle control; higher = less cytotoxic
# Details in all cases: 10 µM
# K562 = test system: K562
# Outline: (§1)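 Four leukaemia lines, as CRISPR-edited mutant clones and isogenic wild-type clones, were tested against Selleck bioactive, kinase and epigenetic probe libraries after removal of identity-inconsistent compounds. Cells were exposed to a single 10 µM dose for 48 h, and CellTiter-Glo luminescence was then read. Viability was calculated relative to the on-plate vehicle control.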
# MARIMO = test system: MARIMO
# Outline: as §1
# MOLM14 = test system: MOLM14
# Outline: as §1
# OCI-AML2 = test system: OCI-AML2
# Outline: as §1
Compound,cell viability (K562; SRSF2 genotype: SRSF2 P95H/wt),cell viability (K562; SRSF2 genotype: SRSF2 wt/wt),cell viability (MARIMO; SRSF2 genotype: SRSF2 P95H/wt),cell viability (MARIMO; SRSF2 genotype: SRSF2 wt/wt),cell viability (MOLM14; SRSF2 genotype: SRSF2 P95H/wt),cell viability (MOLM14; SRSF2 genotype: SRSF2 wt/wt),cell viability (OCI-AML2; SRSF2 genotype: P95H/wt),cell viability (OCI-AML2; SRSF2 genotype: wt/wt)
Cc1c(N[C@@H](c2nnc(-c3ccc(C#N)cc3)o2)[C@H](C)O)ccc(C#N)c1Cl,87.6% and 86.2%,100%,88.4%,96.5%,88.9%,100%,100%,102%
CC(C)=CCC[C@](C)(O)[C@H]1CC[C@]2(C)[C@@H]1[C@H](O)C[C@@H]1[C@@]3(C)CC[C@H](O[C@@H]4O[C@H](CO)[C@@H](O)[C@H](O)[C@H]4O)C(C)(C)[C@@H]3CC[C@]12C [20S-Ginsenoside Rh2],98.1% and 92.1%,105%,104%,106%,103%,106%,97.4%,96.2%
Nc1ncnc2c1ccn2[C@@H]1O[C@H](CO)[C@@H](O)[C@H]1O [Tubercidin],4.16% and 3.19%,3.9%,1.78%,1.63%,0.87%,1.22%,0.61%,0.99%
O=S(=O)(CC1CS1)c1ccc(Oc2ccccc2)cc1 (stereo not given),88.7% and 98.8%,92.2%,45.8%,73.1%,39.1%,29.4%,14.9%,14.1%
C=C[C@@H]1C2=CCOC(=O)C2=CO[C@H]1O[C@@H]1O[C@H](CO)[C@@H](O)[C@H](O)[C@H]1O [Gentiopicroside],97.2% and 95.7%,96.3%,94.5%,99%,98.5%,104%,94%,108%
CC1CCC2N(C1)CC1C3CC4C(CC(=O)C5CC(O)CCC54C)C3CCC1C2(C)O (stereo not given) [Peiminine],92.5% and 90.8%,86.1%,107%,109%,87%,75.6%,46.2%,58.8%
COc1ccc(N(C(=O)Oc2c(C)cccc2C)c2ccnc(Nc3ccc(N4CCN(C)CC4)cc3)n2)c(OC)c1,7.22% and 20.7%,6.62%,72.3%,58.7%,38.8%,35.4%,23.5%,28.6%
CC1C(=O)OC2C(O)C34C5OC(=O)C3(OC3OC(=O)C(O)C34C(C(C)(C)C)C5O)C12O (stereo not given) [Ginkgolide C],98.9% and 97.9%,94.4%,93.5%,97.6%,103%,103%,102%,105%
NCC(=O)O.[C-]#[O+].[C-]#[O+].[C-]#[O+].[Cl][Ru],104% and 93.3%,96.2%,88.5%,99.2%,88.6%,90.8%,91.9%,114%
C[C@]12CC[C@H]3[C@@H](CC[C@@]45O[C@@H]4C(O)=C(C#N)C[C@]35C)[C@@H]1CC[C@@H]2O [Trilostane],92.4% and 94.7%,97.6%,87.4%,92.5%,95.4%,102%,123%,118%
O=C([O-])C(Cl)Cl.[Na+] [Sodium dichloroacetate (DCA)],96.5% and 94.6%,97.6%,96.1%,104%,95.3%,99%,96.7%,101%
Cc1sc2c(c1C)C(c1ccc(Cl)cc1)=NC(CC(N)=O)c1nnc(C)n1-2 (stereo not given),65.2% and 63.5%,69.8%,30%,36.7%,20.1%,20.3%,15.3%,29.4%
CC(C)NCC(O)c1ccccc1Cl (stereo not given) [Clorprenaline HCL],98.2% and 96.8%,104%,98.2%,107%,95.2%,101%,108%,99.1%
O=C(CBr)N1CC([N+](=O)[O-])([N+](=O)[O-])C1,86.2% and 82.7%,81.4%,85.5%,101%,88.6%,88.7%,94.3%,114%
CC(C)c1cc2c(c(O)c1O)[C@@]1(C(=O)O)CCCC(C)(C)[C@@H]1CC2 [Carnosic acid],70.2% and 83.7%,86.6%,41.8%,5.17%,43.8%,41.1%,33.2%,27.1%
C[C@@]12C[C@@H](c3ccoc3)OC(=O)[C@@H]1CC[C@]1(C)[C@H]2[C@@H]2C=C[C@@]1(O)C(=O)O2 [Columbin],104% and 96.4%,102%,99%,106%,108%,100%,104%,103%
CCOc1ccccc1-n1c(C(C)N2CCN(C(=O)COc3ccc(Cl)cc3)CC2)nc2ccccc2c1=O (stereo not given) [Erastin],,63%,21.1%,38.8%,6.91%,3.65%,0.65%,12.4%
C=C[C@H]1CN2CC[C@]3(C(=O)Nc4ccccc43)[C@@H]2C[C@@H]1/C(=C\OC)C(=O)OC [Corynoxeine],92.3% and 98.1%,97.7%,84.5%,81.1%,93.8%,93.1%,96%,95.4%
C/C=C\c1cc(OC)c(OC)cc1OC [Beta-Asarone],106% and 104%,104%,98%,102%,104%,104%,104%,105%
COc1ccc2c(c1)[nH]c1c(C)nccc12 [Harmine hydrochloride],88.3% and 94.7%,92.7%,79.5%,87.7%,54.3%,66.8%,38.1%,49.9%
CC(=O)O[C@H]1CC[C@H]2[C@@H]3CCC4=CC(=O)CCC4=C3C=C[C@]12C [Trenbolone acetate],98.4% and 111%,98.9%,87.2%,96%,83%,102%,114%,101%

Compound,cell viability (K562; SRSF2 genotype: SRSF2 P95H/wt),cell viability (K562; SRSF2 genotype: SRSF2 wt/wt),cell viability (MARIMO; SRSF2 genotype: SRSF2 P95H/wt),cell viability (MARIMO; SRSF2 genotype: SRSF2 wt/wt),cell viability (MOLM14; SRSF2 genotype: SRSF2 P95H/wt),cell viability (MOLM14; SRSF2 genotype: SRSF2 wt/wt),cell viability (OCI-AML2; SRSF2 genotype: P95H/wt),cell viability (OCI-AML2; SRSF2 genotype: wt/wt)
CC(C)[C@]12O[C@H]1[C@@H]1O[C@@]13[C@@]1(C)CCC4=C(COC4=O)[C@@H]1C[C@@H]1O[C@@]13C2=O [Triptonide],5.3% and 13.3%,8.48%,12.8%,5.79%,2.66%,0.71%,5.01%,15.2%
C[C@H]1CC(=O)C[C@@H]2CC[C@H]3[C@@H]4CC[C@H](O)[C@@]4(C)CC[C@@H]3[C@]21C [Mesterolone],84.1% and 79.7%,83%,71.6%,82.2%,79.9%,84.7%,75.6%,80.7%
COc1cc(C(=O)O)cc(OC)c1OC [Gallic acid trimethyl ether],106% and 110%,101%,102%,106%,105%,106%,99.2%,109%
CCC(C)C(=O)O[C@@H]1[C@@H](OC(C)=O)[C@]2(C)[C@H](C(C)=O)CC[C@@]23O[C@]32CC[C@H]3C[C@@H](O[C@H]4C[C@@H](OC)[C@H](O[C@@H]5O[C@H](C)[C@@H](O)[C@@H](OC)[C@H]5O)[C@@H](C)O4)CC[C@]3(C)[C@@H]12 (stereo not given in full) [Tenacissoside H],89.8% and 95.2%,97.7%,96.9%,93.2%,94.6%,93.4%,98.9%,96.7%
O=C(NC(=O)c1c(F)cccc1F)Nc1ccc(OC(F)(F)C(F)OC(F)(F)F)c(Cl)c1 (stereo not given) [Novaluron],110% and 101%,113%,94.2%,98.4%,106%,106%,98.1%,109%
N[C@@H]1C[C@H]1c1ccccc1 [Tranylcypromine (2-PCPA) HCl],109% and 112%,115%,98%,107%,97.7%,97.5%,94.1%,85%
C[C@@]12N[C@@H](Cc3ccccc31)c1ccccc12 [(-)-MK 801 maleate],105% and 106%,108%,101%,100%,100%,112%,98.3%,90.7%
CCN1CC2(OC(=O)c3ccccc3NC(C)=O)CCC(OC)C34C1C(CC23)C1(O)CC(OC)C2CC4C1(O)C2OC (stereo not given) [Lappaconite Hydrobromide],102% and 86.3%,88.2%,86.7%,96.2%,89.6%,96.4%,97.3%,87.2%
Nc1nc(N)nc(N)n1 [Melamine],93% and 95.7%,90%,94.3%,99%,90.1%,94.4%,95.2%,97.8%
COc1ccc(C=O)cc1 [p-Anisaldehyde],107% and 99.7%,111%,103%,103%,105%,104%,97.2%,117%
CCCCCCC(=O)O[C@H]1CC[C@H]2[C@@H]3CCC4=CC(=O)CC[C@]4(C)[C@H]3CC[C@]12C [Testosterone Enanthate],91.4% and 86%,88.5%,66.5%,61.8%,50.1%,20.5%,23.7%,25.8%
CCN1C[C@]2(COC)CC[C@H](OC)[C@]34C1[C@H](C[C@H]23)[C@@]1(O)C[C@H](OC)[C@H]2C[C@@H]4[C@@H]1[C@H]2O [Talatisamine],110% and 104%,108%,104%,108%,105%,106%,101%,107%
CC1=C(O)C(=O)C=C2C1=CC=C1[C@@]2(C)CC[C@@]2(C)[C@@H]3C[C@](C)(C(=O)O)CC[C@]3(C)CC[C@]12C [Celastrol],0.95% and 0.55%,0.65%,0.44%,0.52%,0.47%,0.51%,0.35%,0.44%
CC(=O)O[C@H]1C[C@H](O[C@H]2[C@@H](O)C[C@H](O[C@H]3[C@@H](O)C[C@H](O[C@H]4CC[C@@]5(C)[C@H](CC[C@@H]6[C@@H]5C[C@@H](O)[C@]5(C)[C@@H](C7=CC(=O)OC7)CC[C@]65O)C4)O[C@@H]3C)O[C@@H]2C)O[C@H](C)[C@H]1O[C@@H]1O[C@H](CO)[C@@H](O)[C@H](O)[C@H]1O [Lanatoside C],10.1% and 11.2%,12.5%,14.9%,5.1%,4.2%,0.9%,0.9%,3.5%
CCCN1C[C@H](CSC)C[C@@H]2c3cccc4[nH]cc(c34)C[C@H]21 [Pergolide mesylate],86.1% and 87.8%,89.7%,91.7%,103%,69.6%,83.5%,84%,93.1%
Nc1ncnc2c1ccn2[C@@H]1O[C@H]([C@H](O)c2ccccc2)[C@@H](O)[C@H]1O,89.1% and 85%,79.6%,83.5%,95.3%,77.1%,89.3%,79%,88%
CC(C)N(CCNC(=O)CN1CCCC1=O)C(C)C [Pramiracetam],96.6% and 106%,104%,98.4%,111%,107%,102%,98.1%,105%
CC(=O)OC1CN2CCC1CC2 (stereo not given) [Aceclidine HCl],99.8% and 104%,100%,104%,112%,104%,106%,102%,105%
C[C@H]1CCC/C=C/[C@@H]2C[C@H](O)C[C@H]2[C@H](O)/C=C/C(=O)O1 [Brefeldin A],19% and 24.5%,24.1%,9.22%,6.8%,6.71%,4.1%,4.83%,18.7%
CC(C)=CCCC(C(=O)O)C1CCC2(C)C3=C(CCC12C)C1(C)CCC(=O)C(C)(C)C1CC3 (stereo not drawn) [Beta-Elemonic],96% and 89.7%,87.7%,92.7%,99%,88.8%,93.1%,100%,101%
COC(=O)c1ccccc1C(=O)OC [Dimethyl phthalate],86.9% and 85.8%,84%,85.6%,93.4%,87.5%,85.8%,89.5%,80.7%
